Screening data deposited in PubChem by several laboratories.
SENP8 block-1: inhibitors of human SENP8 protease | inhibition, % at 20 µM | recombinant SENP8, Nedd8 substrate fluorescence | Q96LD8 | 360,000 compounds, 0.64% hits; in the data active means inhibition mostly above about 40%, no sharp cut-off; inactive means mostly below about 27%
SENP7 block: inhibitors of human SENP7 protease; AID 434973; Q9BQF6; recombinant SENP7, Z-RLRGG-aminoluciferin luminescence, 40 min; inhibition, % at 5 µM; 330,000 compounds, 1.5% hits;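 active means inhibition above about 50% at the single test dose, limit read from the data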;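 further: plate controls were DMSO with enzyme for no effect and no enzyme buffer wells for full effect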
SENP8 block-2: SENP8 protease inhibition; inhibition, % at 10 µM; AID 2540; 330,000 compounds, 1.2% hits; purified SENP8, Z-RLRGG-aminoluciferin cleavage, luminescence; Q96LD8; in the data active means inhibition above about 50%
SENP6 block: blocks the human protease SENP6; Q9GZR1; Recombinant SENP6 catalytic domain, aminoluciferin luminescence; inhibition, % at 10 µM; 330,000 compounds, 1.8% hits; AID 2599;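 active means inhibition above about 50% at the single tested dose, limit read from the data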;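 further: plate controls were DMSO wells with enzyme for no effect and DMSO wells lacking enzyme for full effect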
Target sequence (Q9GZR1 628-1112 limits assumed): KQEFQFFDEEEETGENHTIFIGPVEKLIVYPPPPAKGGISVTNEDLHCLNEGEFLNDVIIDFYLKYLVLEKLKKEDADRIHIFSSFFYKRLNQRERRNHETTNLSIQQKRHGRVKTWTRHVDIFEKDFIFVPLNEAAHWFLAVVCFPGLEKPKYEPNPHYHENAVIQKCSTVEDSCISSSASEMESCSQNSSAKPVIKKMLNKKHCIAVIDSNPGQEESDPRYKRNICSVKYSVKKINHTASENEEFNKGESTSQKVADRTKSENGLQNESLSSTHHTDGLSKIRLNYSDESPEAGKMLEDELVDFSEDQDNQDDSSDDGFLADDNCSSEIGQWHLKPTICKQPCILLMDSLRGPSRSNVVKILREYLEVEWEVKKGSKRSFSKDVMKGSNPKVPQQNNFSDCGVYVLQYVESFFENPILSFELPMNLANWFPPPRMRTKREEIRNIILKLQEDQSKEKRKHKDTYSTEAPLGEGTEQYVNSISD
Platelet DG rel: modulates dense granule release in human platelets | human platelet-rich plasma, SFLLRN dense granule ATP release, luminescence | inhibition, %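 (compounds screened at 7.5 µM in platelet-rich plasma)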 | 300,000 compounds, 0.22% hits;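 active means mean replicate score, as percent of positive control, at or above 50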
An asterisk follows results filed as active; ? = inconclusive; . = no result shown. An excerpt weighted towards active compounds, which were near 2.4% of everything screened.

SMILES	SENP8 block-1	SENP7 block	SENP8 block-2	SENP6 block	Platelet DG rel
Cc1nc2sccn2c(=O)c1S(=O)(=O)N1CCN(c2cccc(Cl)c2)CC1	7	12	-8	-15	54*
COc1ccc2c(=O)cc(-c3ccncc3)oc2c1OC	9	.	.	.	.
Clc1ccc2[nH]c(-c3ccccc3)cc2c1	-372	60*	62*	70*	.
OCC1OC(n2cnc3c(NCCc4ccccc4)ncnc32)C(O)C1O (configuration not stated)	-4	3	4	6	70*
O=C(N/N=C/c1ccc(OC(=O)c2cccc(F)c2)cc1)c1cccnc1	-2	13	24	36	-2
c1ccc(SSc2ccccn2)nc1	32	-3	5	13	-2
O=C(c1cc2c(s1)CCCC2)n1cccn1	8	64*	28	58*	-1
Fc1ccc(-c2csc(-c3cccnc3)n2)cc1F	-3	-7	-1	-11	13
N#Cc1ccsc1NC(=O)COC(=O)c1cc2ccccc2cc1O	-83	89*	89*	96*	-5
O=C1/C(=C/c2ccc(O)c([N+](=O)[O-])c2)SC(=S)N1Cc1ccccc1	41*	30	92*	95*	5
CCOc1ccccc1NC(=S)N(Cc1cc2ccc(C)cc2[nH]c1=O)CC1CCCN1CC (configuration not stated)	0	-4	-9	-16	1
CSc1cccc(NC(=O)NNC(=O)C2CCN(S(=O)(=O)N(C)C)CC2)c1	11	17	-3	-9	-6
O=C1c2ccccc2C(=O)c2c1cccc2N1CCCC1	46*	.	.	.	7
CC(=O)N1C(=O)/C(=C2\SC(=S)N(c3c(C)n(C)n(-c4ccccc4)c3=O)C2=O)c2ccccc21	81*	.	.	.	-10
O=C(N/N=C/c1sc(=O)n(-c2ccccc2)c1Cl)c1ccccc1	-7	76*	56*	83*	12
O=C(CN1C2=NCCCN2c2ccccc21)c1ccc(Br)s1	41*	0	-11	-6	-3
O=C(c1ccccc1)c1ccc(O)c(O)c1O	47*	.	.	.	.
COC1=C(c2ccccc2)C(=O)c2ccccc2C1=O	92*	13	3	28	2
CC(=O)c1ccc2noc(-c3ccccc3)c2c1	-335	-8	-9	-2	2
CCc1ccc2[nH]c(O)c(N=NC3=NC(=O)CS3)c2c1	27*	-2	-2	-16	3
CCN(CC)CCNC(=O)c1ccc2c(c1NCCO)C(=O)c1ccccc1C2=O	88*	37	24	37	4
O=C(Nc1ccccn1)c1cccs1	22	9	-1	4	1
CN(C(=S)Nc1ccccc1)c1ccccc1	24	0	-4	-10	8
O=c1[nH]c2ccc(NC(=S)Nc3ccccc3Cl)cc2[nH]1	14	4	4	19	54*
COc1ccc(C2NC(=O)c3n[nH]c(C)c32)c(OC)c1 (configuration not stated)	8	2	6	-3	62*
SMILES	SENP8 block-1	SENP7 block	SENP8 block-2	SENP6 block	Platelet DG rel
Cn1c(=O)[nH]c(=O)c2c1nc(N1CCCCCC1)n2CC(N)=O	6	-1	7	8	70*
Cc1cc2ccccn2c1C(=O)c1ccc(Cl)cc1	15	4	0	9	1
CCOc1ccccc1NC(=O)CCS(=O)(=O)c1ccc(Br)cc1	14	3	4	-12	2
Oc1ccc(N=Nc2ccc3c(c2)OCCO3)c2cccnc12	40*	-10	-11	-9	7
CCc1nc2c(OCCc3cccc(OC)c3)cccn2c1N(C)C(=O)c1ccc(OC)cc1	7	.	.	.	.
COc1cc(CC(=O)NCC2COc3ccccc3O2)cc(OC)c1OC (configuration not stated)	25	-4	5	12	7
Cc1ccc2nc(-c3cc(-c4ccccc4)no3)cn2c1	-233	90*	32	44	0
COc1ccc(-c2cn(CCO)c(-c3ccc(Cl)nc3)n2)cc1	-362	-2	1	3	.
COC(=O)C1=CN(c2ccc(F)cc2)C(N)=C(C#N)C1c1cccc(F)c1 (configuration not stated)	-48	.	.	.	.
Nc1ncnc2c1ncn2C1OC(COP(=O)(O)O)C(O)C1O (configuration not stated)	10	8	-3	7	?
Cc1[nH]n(-c2ccccc2)c(=O)c1/C=N/c1ccccn1	41*	1	1	-10	3
CCc1ccc(CN2CC(C(=O)O)CC2=O)cc1 (configuration not stated)	10	-4	-6	7	-5
O=C(Nc1ncccc1Cl)c1ccc2c(c1)OCCO2	21	27	22	-27	7
Cc1nc2cc(Nc3ccncc3)ccc2s1	-2	-6	-2	-11	56*
c1ccc2c(c1)Cn1nnnc1-2	2	-12	-8	3	-1
O=C1c2cc(O)c(O)cc2S(=O)(=O)C1c1ccccc1 (configuration not stated)	-29	-11	-14	-9	5
COC(=O)N(C)c1nc2ccccc2s1	27	4	-4	-13	-14
CNC(=S)N/N=C/c1ccc(-c2cccc(C(=O)O)c2)o1	-300	31	35	-22	4
COc1cc(N=Nc2ccc(C)cc2S(N)(=O)=O)c(C)cc1N	49*	.	.	.	.
Oc1ccc(/C=N/N2CCOCC2)c(O)c1O	63*	-8	-2	14	0
CC(C)Sc1ccc(C(=O)Nc2ccc(F)cc2F)cn1	10	68*	56*	70*	21
CCC(=O)NC(c1ccc(C)cc1)c1cc([N+](=O)[O-])c2cccnc2c1O (configuration not stated)	58*	.	.	.	-2
CNc1nc(Nc2ccc(Br)cc2)nc(N)c1[N+](=O)[O-]	17	88*	12	36	1
O=C(Cn1cc(Cl)ccc1=O)c1ccc(Cl)cc1	7	-3	-11	-15	-4
Cc1ccc(C2CC(=O)N3CN(Cc4ccco4)CSC3=C2C#N)cc1 (configuration not stated)	0	6	-2	12	10
SMILES	SENP8 block-1	SENP7 block	SENP8 block-2	SENP6 block	Platelet DG rel
COc1ccc(NCc2ccc3c(c2)OCO3)cc1Cl	10	1	-3	11	3
O=C(CNC(=O)c1ccccc1Br)Nc1cccc(S(=O)(=O)Nc2ccccc2Cl)c1	1	.	.	.	.
O=C(N=Nc1c(O)n(Cc2ccccc2)c2ccccc12)c1ccncc1	42*	7	-12	26	1
CCOc1ccc(S(=O)(=O)NCCC(=O)N2CCCN(C)CC2)cc1	11	13	-6	-5	51*
CC(C)(C)c1cc(NC(=O)c2cccs2)no1	2	95*	88*	89*	12
O=C1NC(=Nc2ccccc2)S/C1=C\c1cccs1	17	43	59*	69*	1
